From PubChem BioAssay AID540364 (The Scripps Research Institute Molecular Screening Center, 2011)
Out of some 360,000 compounds screened, about 2,000 (0.56%) were called active.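 Rule for the calls: active = activation above the average of all compounds screened plus 3 SD, cutoff fixed separately per campaign (cut at about 7.5% in these data); inactive = the rest.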 Shown is part of a subset that was picked to be rich in actives.

Test: GAA850 frataxin promoter reporter upregulation – cell-based, luciferase luminescence, HEK293 lucGAA850, primary screen (AID 540364);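 note: 0% = DMSO wells and 100% = 10 µM SAHA wells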
Conditions: HEK293 lucGAA850 FXN promoter luciferase reporter, 24 h; at 6 µM; stronger effect = higher value
In the case of `O=C1C2(Cl)C3(Cl)C4(Cl)C(Cl)(Cl)C5(Cl)C3(Cl)C1(Cl)C5(Cl)C24Cl` (stereo not given), the activation is reported as 9.58% (active).
With `O=C(c1cc2nc(-c3ccccc3)cc(-c3ccccc3)n2n1)N1CCC2(CC1)OCCO2` the activation was -0.55% (inactive).
For `NCC(O)c1ccc(O)cc1` (stereo not given), the activation was 2.36% (inactive).
In the case of `CCN(CC)P(=O)(Oc1cccc(C)c1)N(CC)CC`, the activation is reported as -1.37% (inactive).
For `O=C(Nc1cccc(OC(=O)N2CCCCC2)c1)N1CCOCC1`, the activation was -1.14% (inactive).
With `CC(C)(C)c1ccc(OC(=O)N2CCCCC2)cc1` the activation was 8.59% (active).
With `CC(=C1C(=O)c2ccccc2C1=O)N1CCN(CCN=Cc2c(O)n(C)c(=O)n(C)c2=O)CC1` the activation was 1.17% (inactive).
In the case of `COc1ccc(-n2c(-c3ccccc3)nc3ccccc3c2=O)cc1`, the activation is reported as 0.96% (inactive).
For `COc1ccc(Br)cc1CNCCc1cccc(Cl)c1`, the activation was -0.31% (inactive).
In the case of `CN1CCN(C(=O)COc2ccc(C(C)(C)C)cc2Br)CC1`, the activation is reported as -0.38% (inactive).
